# Reference: PubChem BioAssay
# Activity calls are given as the source filed them.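 Rule for the calls, unless noted: active = compounds lowering colon cancer cell viability after pretreatment blocking the GSK3B kinase; inactive = the rest.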
# How the values were obtained:
# [1] = stimulators of insulin release from INS-1E, primary screen, cell-based, 5 mM glucose, NPC library (AID 1117329;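 active = compound raises insulin release from rat beta cells at 5 mM glucose, no numeric limit stated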); conditions: rat INS-1E insulin secretion, at 10 µM, stronger effect = higher value
# [2] = growth inhibition of GSK3B-pretreated HCT116 cells – cell-based, CellTiter-Glo, 0.2 to 20 µM (AID 1117336); conditions: HCT116 viability after GSK3B inhibitor, at 20 µM, stronger effect = higher value
# [3] = inhibition of endothelial tube formation, primary screen, imaging, VEGF stimulated, CD31 staining, tube area, NPC library (AID 1117340;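 active = compound that reduces growth-factor-driven endothelial tube area in a mixed cell culture, no cutoff stated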); conditions: VEGF-stimulated ADSC/ECFC co-culture, at 10 µM, stronger effect = higher value
# [4] = GLP1 release stimulators, primary, NCI-H716, NPC library (AID 1117341;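 active = compound raises GLP1 secretion from the human gut endocrine cells, with no numeric limit stated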); conditions: NCI-H716 cells, at 10 µM, stronger effect = higher value
# [5] = HCT116 colon cancer cell growth inhibition, primary screen, CellTiter-Glo luminescence, NPC library (AID 1117342;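 active = compounds that lower survival of HCT116 colon cancer cells in the luminescence readout, no numeric limit stated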); conditions: at 20 µM (top of the series)
# [6] = reduced SW480 viability measured with CellTiter-Glo, NPC library, primary (AID 1117343;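 active = compounds that lower viability of the colon cancer cells in the luminescence readout, with no numeric limit stated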); conditions: CellTiter-Glo luminescence; at 20 µM (top of the series)
# [7] = NPC library primary testing for decreased DLD-1 cell viability via CellTiter-Glo (AID 1117346;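 active = compounds that lower survival of DLD-1 colon cancer cells in the luminescence readout, no cutoff given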); conditions: DLD-1 viability, CellTiter-Glo luminescence; at 20 µM (top of the series)
# [8] = biological target: 6-phosphogluconate dehydrogenase, decarboxylating (Homo sapiens) (UniProt P52209); test: inhibition of human phosphogluconate dehydrogenase – biochemical, recombinant enzyme, NADPH absorbance, primary screen (AID 1159550;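 active = at least 20% inhibition of 6-phosphogluconate dehydrogenase activity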); conditions: recombinant 6PGD, NADPH absorbance 341 nm; at 10 µM; stronger effect = higher value
# Sequence of 6-phosphogluconate dehydrogenase, decarboxylating (Homo sapiens) (P52209 whole entry, looked up): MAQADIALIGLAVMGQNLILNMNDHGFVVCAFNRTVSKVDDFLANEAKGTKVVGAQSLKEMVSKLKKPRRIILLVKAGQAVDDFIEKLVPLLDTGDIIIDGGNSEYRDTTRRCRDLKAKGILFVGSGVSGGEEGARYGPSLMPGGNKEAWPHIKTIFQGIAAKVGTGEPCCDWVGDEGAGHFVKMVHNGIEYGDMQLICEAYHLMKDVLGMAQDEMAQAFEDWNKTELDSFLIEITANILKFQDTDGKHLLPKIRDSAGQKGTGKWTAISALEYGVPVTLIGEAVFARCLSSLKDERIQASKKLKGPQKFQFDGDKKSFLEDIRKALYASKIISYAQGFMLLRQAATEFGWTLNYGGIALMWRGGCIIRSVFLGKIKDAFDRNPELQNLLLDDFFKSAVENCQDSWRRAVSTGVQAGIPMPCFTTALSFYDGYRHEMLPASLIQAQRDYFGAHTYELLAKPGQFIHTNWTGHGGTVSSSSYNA
# [9] = EMT-state selective cytotoxicity in co-culture – imaging, PC-3E GFP, TEM4-18 mCherry, primary screen (AID 1345086;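 active = compounds killing one labelled cell type while sparing the other, by normalised counts and ratio limits, not self-fluorescent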;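 for all read-outs here: cells exposed to compound for 72 h before imaging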;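 for red/green cell ratio (normalised): normalised mesenchymal count divided by normalised epithelial count so high means epithelial killing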); conditions: PC-3E GFP / TEM4-18 mCherry co-culture, imaging cell counts, at 1 µM; for red/green cell ratio (normalised): actives lie on both sides, counts scaled to control wells, 1 = unselective
# [10] = measured here: epithelial PC-3E GFP cell survival
# [11] = measured here: mesenchymal TEM4-18 mCherry cell survival
Compound,insulin secretion stimulation [1],viability decrease [2],tube area decrease [3],GLP1 secretion stimulation [4],inhibition of viability [5],viability decrease (inhibition) [6],viability decrease (inhibition) [7],inhibition [8],red/green cell ratio (normalised) [9],"normalised cell number [9, 10]","normalised cell number [9, 11]"
CC(=O)Nc1ccc(S(=O)(=O)Nc2ccc([N+](=O)[O-])cc2)cc1,-0.2% (inactive),9.9% (inactive),18.2% (inactive),3.6% (inactive),-1.57% (inactive),11.5% (inactive),-3.8% (inactive),0.544% (inactive),0.81 (inactive),1.34,1.08
Oc1c(Cl)cc(Cl)cc1Sc1cc(Cl)cc(Cl)c1O,5.2% (inactive),99.2% (active),103% (active),23.6% (active),103% (active),113% (active),102% (active),-6.91% (inactive),0.99 (inactive),1.15,1.14
Nc1ccc(N=Nc2ccccc2)c(N)n1,0.5% (inactive),43.4% (inactive),36.8% (inactive),-4.7% (inactive),29% (inactive),31.9% (inactive),16% (inactive),3.23% (inactive),0.86 (inactive),1.07,0.92
CCn1cc(C(=O)O)c(=O)c2cnc(N3CCNCC3)nc21,1.5% (inactive),-23.1% (inactive),0.7% (inactive),-1.8% (inactive),-0.3% (inactive),-4.5% (inactive),-15.1% (inactive),6.84% (inactive),1.01 (inactive),0.76,0.77
COc1ccc(C(=O)c2ccccc2O)c(O)c1,-0.5% (inactive),-1.1% (inactive),1.6% (inactive),-1.5% (inactive),-9.15% (inactive),1.6% (inactive),-1.5% (inactive),11.7% (inactive),1.27 (inactive),1.28,1.63
NC(N)=NCCN1CCCCCCC1,-1.2% (inactive),1.25% (inactive),3.7% (inactive),-0.1% (inactive),30% (inactive),-11.2% (inactive),23.4% (inactive),10.5% (inactive),1.06 (inactive),1.17,1.23
CCOC(=O)c1ccc(N)cc1,-1% (inactive),5.65% (inactive),4% (inactive),-0.6% (inactive),7.6% (inactive),87.8% (active),18.2% (inactive),-17.7% (inactive),1.23 (inactive),1.07,1.31
Cc1c(N(C)CS(=O)(=O)O)c(=O)n(-c2ccccc2)n1C,-0.6% (inactive),1.05% (inactive),-53.1% (inactive),2.4% (inactive),3% (inactive),23.9% (inactive),3.35% (inactive),19.3% (inactive),1.09 (inactive),1.23,1.35
CC(=O)Nc1ccccc1,1% (inactive),-5.1% (inactive),-10.1% (inactive),2.1% (inactive),2.3% (inactive),25.2% (inactive),3.55% (inactive),-5.03% (inactive),1.11 (inactive),1.06,1.18
C=CCc1ccccc1OCC(O)CNC(C)C (stereo not given),2.2% (inactive),-6.8% (inactive),-1.1% (inactive),1.4% (inactive),34.3% (inactive),27.3% (inactive),12% (inactive),-12.3% (inactive),1 (inactive),1.2,1.2
CCOC(=O)NNc1nncc2ccccc12,3.7% (inactive),0.3% (inactive),-6.6% (inactive),-0.3% (inactive),-0.97% (inactive),9.4% (inactive),6.7% (inactive),-20.7% (inactive),0.96 (inactive),0.94,0.9
COc1cc(NS(=O)(=O)c2ccc(N)cc2)ncn1,4.3% (inactive),16.8% (inactive),1.4% (inactive),-4.1% (inactive),3.43% (inactive),-10.6% (inactive),3.8% (inactive),-1.56% (inactive),1.16 (inactive),0.74,0.86
Cc1c(NC(=O)c2cccnc2)c(=O)n(-c2ccccc2)n1C,-1% (inactive),-14.1% (inactive),7.1% (inactive),-0.1% (inactive),-4.77% (inactive),18.1% (inactive),-19.7% (inactive),-15.8% (inactive),1.04 (inactive),1.05,1.09
Oc1ccc(Cl)c2cccnc12,-2.1% (inactive),57.1% (active),11.9% (inactive),-5.7% (inactive),32.7% (inactive),84.4% (active),43.6% (inactive),10.3% (inactive),1.13 (inactive),1.27,1.45
Cc1cc(C)cc(OCC2CNC(=O)O2)c1 (stereo not given),-0.5% (inactive),4.3% (inactive),12.5% (inactive),-1.5% (inactive),3.1% (inactive),13.1% (inactive),6% (inactive),3.16% (inactive),1.5 (inactive),0.43,0.64
Nc1ccc(C(=O)NCC(=O)O)cc1,-1.1% (inactive),-2.9% (inactive),-2.1% (inactive),2.6% (inactive),-15.3% (inactive),36.1% (inactive),4.3% (inactive),-8.81% (inactive),1.12 (inactive),1.03,1.15
CCCc1ncc(C[n+]2ccccc2C)c(N)n1,0.95% (inactive),-5.4% (inactive),6.7% (inactive),0.7% (inactive),-12.5% (inactive),-33.4% (inactive),-13.4% (inactive),-3.15% (inactive),0.95 (inactive),1.35,1.28
CCCC(C(=O)OCCN(CC)CC)(c1ccccc1)c1ccccc1,5.7% (inactive),52.5% (active),9.6% (inactive),11.5% (inactive),86.3% (active),76.5% (active),62.5% (active),3.92% (inactive),1.41 (inactive),0.9,1.28
N=C(N)N,1.1% (inactive),-1.8% (inactive),12.8% (inactive),-1.2% (inactive),1.3% (inactive),1% (active),-1.3% (inactive),0.391% (inactive),1.05 (inactive),0.94,0.99
COc1ccc2cc1Oc1ccc(cc1)C[C@H]1c3c(cc4c(c3Oc3cc5c(cc3OC)CCN(C)[C@@H]5C2)OCO4)CCN1C,5.5% (inactive),98.1% (active),108% (active),1.9% (inactive),102% (active),123% (active),87.3% (active),-1.33% (inactive),0.85 (inactive),0.93,0.78
CCN(CCCc1ccccc1)CCCc1ccccc1,7.3% (inactive),-119% (inactive),5.4% (inactive),2.7% (inactive),41.4% (inactive),44% (inactive),60.1% (active),7.45% (inactive),0.99 (inactive),1.13,1.12
Nc1ccc(S(=O)(=O)Nc2nccs2)cc1,-1.1% (inactive),-5.95% (inactive),18.7% (inactive),-3.5% (inactive),-3.5% (inactive),52.4% (active),12% (inactive),2.97% (inactive),1.36 (inactive),0.91,1.24
O=C(O)CCC(=O)c1ccc(-c2ccccc2)cc1,1.1% (inactive),-13% (inactive),14.5% (inactive),0.1% (inactive),12.7% (inactive),13.6% (inactive),0.4% (inactive),8.67% (inactive),1.07 (inactive),1.07,1.15
C[N+]1(CCCCC[N+]2(C)CCCC2)CCCC1,2.5% (inactive),-7% (inactive),-11.3% (inactive),-1.6% (inactive),-2.5% (inactive),-8.4% (inactive),6.3% (inactive),10.2% (inactive),0.92 (inactive),1.09,1
C#CCN(C)Cc1ccccc1,4.5% (inactive),23.6% (inactive),3.1% (inactive),2.3% (inactive),2.23% (inactive),-22.7% (inactive),2.6% (inactive),0.126% (inactive),1.02 (inactive),1.04,1.05
Nc1ccc(S(=O)(=O)Nc2cnc3ccccc3n2)cc1,1.2% (inactive),21% (inactive),-18.5% (inactive),4.1% (inactive),0.93% (inactive),-1% (inactive),-9.7% (inactive),10.4% (inactive),1.03 (inactive),1.09,1.11
O=C(O)CCC(=O)Nc1ccc(S(=O)(=O)Nc2nccs2)cc1,-2.6% (inactive),-3.7% (inactive),21% (inactive),-5.7% (inactive),2% (inactive),40.3% (inactive),9.45% (inactive),-5.92% (inactive),1.01 (inactive),1.11,1.13
Nc1ccc(C(=O)O)c(O)c1,0.1% (inactive),-46.6% (inactive),15.9% (inactive),-6% (inactive),-12.6% (inactive),12.5% (inactive),-27.1% (inactive),6.71% (inactive),0.88 (inactive),1.36,1.19
NC(N)=NS(=O)(=O)c1ccc(N)cc1,-1.4% (inactive),7.4% (inactive),-2.9% (inactive),0.9% (inactive),-10.1% (inactive),54.6% (active),5.6% (inactive),-6% (inactive),1.03 (inactive),0.95,0.98
CN1CCCN=C1COC(=O)C(O)(c1ccccc1)C1CCCCC1 (stereo not given),16.3% (inactive),-83% (inactive),-29% (inactive),4.8% (inactive),19.6% (inactive),67.3% (active),33.9% (inactive),6.35% (inactive),1.18 (inactive),1.21,1.43
